Laboratory results from PubChem BioAssay.
Values without a mark were called inactive. For some assays here: Measured potencies and affinities stand elsewhere. Active and inactive are the calls of the source. Unless noted, the rule behind the calls is not given here.

Assays:
[1] = antimalarial activity against Dd2 strain (AID 2302;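 active = growth inhibition above 50% at the single 2 µM test dose, taken to imply half-maximal potency below 2 µM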;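 note: 0% = DMSO untreated growth and 100% = chloroquine plus artemisinin killed control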); settings: P. falciparum Dd2 in RBCs, LDH growth readout, 72 h; at 2 µM; hits give high values
[2] = HepG2 cytotoxicity, primary screen, cytotoxicity control for P. falciparum antimalarial project, cell-based, ATP luminescence (AID 2303;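 active = inhibition above 50%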;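 note: 0% = DMSO wells and 100% = digitonin-killed cells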); settings: HepG2 viability, 24-48 h, at 10 µM, hits give high values
[3] = target: L-lactate dehydrogenase (Plasmodium falciparum (isolate CDC / Honduras)) (UniProt Q27743); test: PfLDH activity inhibition – cell lysate, 3D7 strain, counter-screen for P. falciparum growth inhibition project (AID 2304);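 note: 0% = vehicle and 100% = reference inhibitor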; settings: P. falciparum 3D7 crude extract, LDH APAD/NBT absorbance; at 2 µM; hits give high values
[4] = inhibition of 3D7 malaria parasite growth – strain 3D7 (AID 2306);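 note: 0% = DMSO wells and 100% = chloroquine plus artemisinin control wells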; settings: P. falciparum 3D7 erythrocytic growth, LDH absorbance, 72 h; at 2 µM; hits give high values
[5] = target: Calcium-dependent protein kinase 1 (Plasmodium falciparum (isolate 3D7)) (UniProt P62344); test: PfCDPK1 kinase inhibitors, biochemical, TCAMS library (AID 1159585; cut-off not given, nearly all actives have IC50 up to about 0.98 µM;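 note: inhibitors leave more ATP so luminescence rises with inhibition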); settings: recombinant PfCDPK1, Kinase-Glo ATP depletion luminescence
[6] = target: Plasmodium falciparum protein kinase 6 (PK6, PF3D7_1337100) (UniProt Q8IDW1); test: PfPK6 kinase inhibitors, biochemical, TCAMS library (AID 1159586); settings: recombinant PfPK6, Kinase-Glo ATP depletion luminescence
[7] = target: Protein kinase 7 (PK7), Plasmodium falciparum 3D7 (PF3D7_0213400) (UniProt Q7YTF7); test: inhibition of Plasmodium PK7 catalytic activity – biochemical, TCAMS antimalarial set, Kinase-Glo luminescence (AID 1159587); settings: recombinant PfPK7, Kinase-Glo ATP depletion luminescence
[8] = target: Calcium-dependent protein kinase 4 (Plasmodium falciparum (isolate 3D7)) (UniProt Q8IBS5); test: PfCDPK4 kinase inhibitors, biochemical, TCAMS library (AID 1159588; cut-off not given, nearly all actives have IC50 up to about 0.91 µM); settings: recombinant PfCDPK4, Kinase-Glo ATP depletion luminescence
Chain of Calcium-dependent protein kinase 4 (Plasmodium falciparum (isolate 3D7)) (Q8IBS5 whole entry, looked up): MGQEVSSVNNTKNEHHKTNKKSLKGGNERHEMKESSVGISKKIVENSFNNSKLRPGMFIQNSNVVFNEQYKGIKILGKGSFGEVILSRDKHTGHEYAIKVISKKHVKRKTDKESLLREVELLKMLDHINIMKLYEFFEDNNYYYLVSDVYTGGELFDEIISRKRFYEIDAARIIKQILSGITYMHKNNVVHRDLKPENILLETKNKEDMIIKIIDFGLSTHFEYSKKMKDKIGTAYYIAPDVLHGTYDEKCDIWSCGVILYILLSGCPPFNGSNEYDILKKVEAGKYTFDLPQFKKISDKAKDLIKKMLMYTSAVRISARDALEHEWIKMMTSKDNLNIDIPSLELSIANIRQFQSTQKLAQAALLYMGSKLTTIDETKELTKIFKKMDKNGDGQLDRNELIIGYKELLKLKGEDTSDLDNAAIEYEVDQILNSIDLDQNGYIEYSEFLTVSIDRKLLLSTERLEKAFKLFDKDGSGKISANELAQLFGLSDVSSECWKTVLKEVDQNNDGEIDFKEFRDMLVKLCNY

Chain of Plasmodium falciparum protein kinase 6 (PK6, PF3D7_1337100) (Q8IDW1 1-305): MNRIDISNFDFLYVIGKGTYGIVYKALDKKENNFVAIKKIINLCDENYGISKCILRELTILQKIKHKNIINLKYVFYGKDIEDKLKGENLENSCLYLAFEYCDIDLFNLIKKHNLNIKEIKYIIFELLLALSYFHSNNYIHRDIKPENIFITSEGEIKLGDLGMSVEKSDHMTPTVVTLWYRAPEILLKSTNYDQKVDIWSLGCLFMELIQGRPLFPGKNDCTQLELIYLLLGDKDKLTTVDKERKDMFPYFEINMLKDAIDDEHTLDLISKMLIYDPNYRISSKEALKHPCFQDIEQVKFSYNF
Chain of L-lactate dehydrogenase (Plasmodium falciparum (isolate CDC / Honduras)) (Q27743 whole entry, looked up): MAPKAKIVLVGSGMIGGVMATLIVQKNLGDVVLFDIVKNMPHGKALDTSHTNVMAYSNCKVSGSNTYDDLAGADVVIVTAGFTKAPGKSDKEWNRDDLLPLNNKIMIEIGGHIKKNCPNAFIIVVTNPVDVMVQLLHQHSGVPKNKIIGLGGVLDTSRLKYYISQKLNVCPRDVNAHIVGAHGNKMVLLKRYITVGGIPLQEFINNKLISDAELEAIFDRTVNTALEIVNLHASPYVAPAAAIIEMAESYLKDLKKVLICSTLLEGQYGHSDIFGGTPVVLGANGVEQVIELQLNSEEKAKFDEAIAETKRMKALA
Chain of Calcium-dependent protein kinase 1 (Plasmodium falciparum (isolate 3D7)) (P62344 whole entry, looked up): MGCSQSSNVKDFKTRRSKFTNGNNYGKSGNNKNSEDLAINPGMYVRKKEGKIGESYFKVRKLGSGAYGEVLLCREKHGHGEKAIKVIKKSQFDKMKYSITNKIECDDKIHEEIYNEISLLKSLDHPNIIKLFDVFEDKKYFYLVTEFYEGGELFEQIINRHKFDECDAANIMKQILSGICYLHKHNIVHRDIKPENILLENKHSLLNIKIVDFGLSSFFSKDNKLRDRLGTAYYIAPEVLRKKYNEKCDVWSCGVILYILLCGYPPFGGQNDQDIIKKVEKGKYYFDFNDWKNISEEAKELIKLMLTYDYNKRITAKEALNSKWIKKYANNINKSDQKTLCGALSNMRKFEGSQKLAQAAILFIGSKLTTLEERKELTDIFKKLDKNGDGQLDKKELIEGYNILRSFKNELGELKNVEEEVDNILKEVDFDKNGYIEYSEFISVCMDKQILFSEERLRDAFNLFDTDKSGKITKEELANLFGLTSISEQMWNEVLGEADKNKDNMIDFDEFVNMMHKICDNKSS
Chain of Protein kinase 7 (PK7), Plasmodium falciparum 3D7 (PF3D7_0213400) (Q7YTF7 1-343): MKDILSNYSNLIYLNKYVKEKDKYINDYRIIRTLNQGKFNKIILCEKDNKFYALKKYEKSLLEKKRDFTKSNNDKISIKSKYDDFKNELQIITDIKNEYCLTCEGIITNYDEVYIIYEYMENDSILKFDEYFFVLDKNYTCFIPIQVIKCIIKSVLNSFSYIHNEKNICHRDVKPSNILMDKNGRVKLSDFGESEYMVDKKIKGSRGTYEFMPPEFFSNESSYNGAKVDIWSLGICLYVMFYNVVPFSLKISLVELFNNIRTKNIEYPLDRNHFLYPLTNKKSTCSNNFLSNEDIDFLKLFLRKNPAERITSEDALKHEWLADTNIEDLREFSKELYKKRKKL

| Compound | growth inhibition [1] | inhibition [2] | inhibition [3] | growth inhibition [4] | outcome [5] | outcome [6] | outcome [7] | outcome [8] |
| --- | --- | --- | --- | --- | --- | --- | --- | --- |
| CCNc1cc(C)nc(Nc2ccc(NC(=O)Cc3ccc(OC)cc3)cc2)n1 | 47% | 30% | -1% | 101% (active) | inactive | inactive | inactive | inactive |
| COc1cccc(CNC[C@@H](O)[C@H](Cc2ccccc2)NC(=O)c2cc(OC(C)C)cc(N3CCCCS3(=O)=O)c2)c1 | 49% | 8% | 5% | 95% (active) | inactive | inactive | inactive | inactive |
| COCCN1CCC(C(=O)NCC(C)(C)c2nc(-c3ccc(Br)c(O)c3)c(-c3ccncc3)[nH]2)CC1 | 6% | -12% | 3% | 99% (active) | inactive | inactive | inactive | inactive |
| O=C(Nc1cccc(CN2CCN(Cc3ccc(O)cc3)CC2)c1)c1cc2ccccc2s1 | 26% | 15% | -4% | 100% (active) | inactive | inactive | inactive | inactive |
